# According to PubChem BioAssay (EPA / NIEHS):
# Inconclusive results are not listed. The source made the active and inactive calls. How the source made its calls: active means hit-call score of the fitted dose curve at least 0.9, where 1 is the maximum; inconclusive means response in the unintended direction; inactive means score below 0.9.
# What was measured:
# [1] = target: human Protein Tyrosine Phosphatase Receptor Type M (PTPRM), PTPRM (gene 5797) (UniProt P28827); assay: NVS_ENZ_hPTPRM: NovaScreen (NVS) Enzymatic Assay for human Protein Tyrosine Phosphatase Receptor Type M (PTPRM) (AID 2283215)
# Sequence of human Protein Tyrosine Phosphatase Receptor Type M (PTPRM), PTPRM (gene 5797) (P28827 whole entry, looked up): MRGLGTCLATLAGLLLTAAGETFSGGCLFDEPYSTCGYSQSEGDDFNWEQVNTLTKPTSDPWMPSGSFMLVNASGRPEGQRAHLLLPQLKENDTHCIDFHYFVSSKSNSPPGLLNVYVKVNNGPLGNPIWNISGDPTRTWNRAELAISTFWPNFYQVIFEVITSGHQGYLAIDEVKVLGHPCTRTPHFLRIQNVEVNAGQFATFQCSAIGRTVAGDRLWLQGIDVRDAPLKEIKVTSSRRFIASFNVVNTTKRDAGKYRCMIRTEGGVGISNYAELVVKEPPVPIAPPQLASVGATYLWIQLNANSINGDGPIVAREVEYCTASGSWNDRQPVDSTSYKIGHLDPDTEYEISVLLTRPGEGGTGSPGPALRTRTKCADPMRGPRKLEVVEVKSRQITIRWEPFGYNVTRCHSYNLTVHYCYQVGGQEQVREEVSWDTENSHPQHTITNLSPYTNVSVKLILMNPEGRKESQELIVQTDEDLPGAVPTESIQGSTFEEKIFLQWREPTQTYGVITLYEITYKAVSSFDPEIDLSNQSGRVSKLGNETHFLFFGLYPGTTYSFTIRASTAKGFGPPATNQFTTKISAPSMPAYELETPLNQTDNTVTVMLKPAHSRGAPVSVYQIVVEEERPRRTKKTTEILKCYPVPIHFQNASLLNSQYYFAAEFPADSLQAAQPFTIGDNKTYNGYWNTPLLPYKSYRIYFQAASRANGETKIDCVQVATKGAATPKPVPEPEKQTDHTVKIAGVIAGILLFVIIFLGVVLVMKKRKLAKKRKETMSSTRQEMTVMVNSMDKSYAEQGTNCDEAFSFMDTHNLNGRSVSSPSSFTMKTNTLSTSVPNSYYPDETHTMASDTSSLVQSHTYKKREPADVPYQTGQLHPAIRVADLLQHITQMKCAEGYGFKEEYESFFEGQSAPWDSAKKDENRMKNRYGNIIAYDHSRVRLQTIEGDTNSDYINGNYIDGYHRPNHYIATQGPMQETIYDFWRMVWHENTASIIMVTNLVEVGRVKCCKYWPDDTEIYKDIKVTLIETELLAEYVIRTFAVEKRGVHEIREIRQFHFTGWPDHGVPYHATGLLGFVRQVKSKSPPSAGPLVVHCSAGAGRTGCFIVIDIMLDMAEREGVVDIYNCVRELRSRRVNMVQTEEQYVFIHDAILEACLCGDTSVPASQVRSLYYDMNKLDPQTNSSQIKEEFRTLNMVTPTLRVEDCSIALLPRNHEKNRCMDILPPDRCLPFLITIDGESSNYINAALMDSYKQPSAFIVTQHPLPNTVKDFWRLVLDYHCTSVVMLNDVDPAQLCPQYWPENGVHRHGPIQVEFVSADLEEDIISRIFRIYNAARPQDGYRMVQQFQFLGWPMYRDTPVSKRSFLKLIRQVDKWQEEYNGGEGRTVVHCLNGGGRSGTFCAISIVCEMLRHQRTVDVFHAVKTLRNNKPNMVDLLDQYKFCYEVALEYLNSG
# Summary of the method: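 Cell-free recombinant PTPRM with fluorogenic substrate; product separated from substrate by electrophoretic mobility shift and read by fluorescence, 1.33 h after dosing. Primary screen single concentration (25 uM) in duplicate; actives retested in concentration series; loss of signal versus DMSO.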
# [2] = target: human Phosphoinositide 3-kinase alpha (PI3Ka), PIK3CA (gene 5290) (UniProt P42336); assay: NVS_ENZ_hPI3Ka: NovaScreen (NVS) Enzymatic Assay for human Phosphoinositide 3-kinase alpha (PI3Ka) (AID 2283196)
# Summary of the method: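 Chemicals were first screened at 25 uM in duplicate, then hits were run as concentration series up to 50 uM. Enzyme activity was measured by fluorescence after mobility-shift separation, with loss of signal relative to DMSO taken as activity.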
# [3] = target: human Phosphatase and Tensin Homolog (PTEN), PTEN (gene 5728) (UniProt P60484); assay: NVS_ENZ_hPTEN: NovaScreen (NVS) Enzymatic Assay for human Phosphatase and Tensin Homolog (PTEN) (AID 2283203)
# Sequence of human Phosphatase and Tensin Homolog (PTEN), PTEN (gene 5728) (P60484 whole entry, looked up): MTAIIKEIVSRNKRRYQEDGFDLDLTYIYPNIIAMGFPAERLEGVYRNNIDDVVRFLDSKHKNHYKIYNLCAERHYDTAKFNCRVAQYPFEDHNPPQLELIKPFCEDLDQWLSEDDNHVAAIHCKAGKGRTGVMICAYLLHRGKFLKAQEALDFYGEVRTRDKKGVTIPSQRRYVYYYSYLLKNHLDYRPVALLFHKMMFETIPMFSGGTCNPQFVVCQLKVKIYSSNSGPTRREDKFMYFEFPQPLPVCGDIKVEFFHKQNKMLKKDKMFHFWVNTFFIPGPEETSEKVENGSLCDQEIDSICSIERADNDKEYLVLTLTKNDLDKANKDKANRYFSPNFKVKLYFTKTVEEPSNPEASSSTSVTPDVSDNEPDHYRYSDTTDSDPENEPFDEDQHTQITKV
# Summary of the method: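 Cell-free recombinant human PTEN with fluorescent substrate; product separated by electrophoretic mobility shift and read by fluorescence 1 h after dosing. Primary screen in duplicate at 25 uM, actives followed in concentration series versus DMSO.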
# [4] = target: human Protein Tyrosine Phosphatase Receptor Type F (PTPRF), PTPRF (gene 5792) (UniProt P10586); assay: NVS_ENZ_hPTPRF: NovaScreen (NVS) Enzymatic Assay for human Protein Tyrosine Phosphatase Receptor Type F (PTPRF) (AID 2283213)
# Sequence of human Protein Tyrosine Phosphatase Receptor Type F (PTPRF), PTPRF (gene 5792) (P10586 whole entry, looked up): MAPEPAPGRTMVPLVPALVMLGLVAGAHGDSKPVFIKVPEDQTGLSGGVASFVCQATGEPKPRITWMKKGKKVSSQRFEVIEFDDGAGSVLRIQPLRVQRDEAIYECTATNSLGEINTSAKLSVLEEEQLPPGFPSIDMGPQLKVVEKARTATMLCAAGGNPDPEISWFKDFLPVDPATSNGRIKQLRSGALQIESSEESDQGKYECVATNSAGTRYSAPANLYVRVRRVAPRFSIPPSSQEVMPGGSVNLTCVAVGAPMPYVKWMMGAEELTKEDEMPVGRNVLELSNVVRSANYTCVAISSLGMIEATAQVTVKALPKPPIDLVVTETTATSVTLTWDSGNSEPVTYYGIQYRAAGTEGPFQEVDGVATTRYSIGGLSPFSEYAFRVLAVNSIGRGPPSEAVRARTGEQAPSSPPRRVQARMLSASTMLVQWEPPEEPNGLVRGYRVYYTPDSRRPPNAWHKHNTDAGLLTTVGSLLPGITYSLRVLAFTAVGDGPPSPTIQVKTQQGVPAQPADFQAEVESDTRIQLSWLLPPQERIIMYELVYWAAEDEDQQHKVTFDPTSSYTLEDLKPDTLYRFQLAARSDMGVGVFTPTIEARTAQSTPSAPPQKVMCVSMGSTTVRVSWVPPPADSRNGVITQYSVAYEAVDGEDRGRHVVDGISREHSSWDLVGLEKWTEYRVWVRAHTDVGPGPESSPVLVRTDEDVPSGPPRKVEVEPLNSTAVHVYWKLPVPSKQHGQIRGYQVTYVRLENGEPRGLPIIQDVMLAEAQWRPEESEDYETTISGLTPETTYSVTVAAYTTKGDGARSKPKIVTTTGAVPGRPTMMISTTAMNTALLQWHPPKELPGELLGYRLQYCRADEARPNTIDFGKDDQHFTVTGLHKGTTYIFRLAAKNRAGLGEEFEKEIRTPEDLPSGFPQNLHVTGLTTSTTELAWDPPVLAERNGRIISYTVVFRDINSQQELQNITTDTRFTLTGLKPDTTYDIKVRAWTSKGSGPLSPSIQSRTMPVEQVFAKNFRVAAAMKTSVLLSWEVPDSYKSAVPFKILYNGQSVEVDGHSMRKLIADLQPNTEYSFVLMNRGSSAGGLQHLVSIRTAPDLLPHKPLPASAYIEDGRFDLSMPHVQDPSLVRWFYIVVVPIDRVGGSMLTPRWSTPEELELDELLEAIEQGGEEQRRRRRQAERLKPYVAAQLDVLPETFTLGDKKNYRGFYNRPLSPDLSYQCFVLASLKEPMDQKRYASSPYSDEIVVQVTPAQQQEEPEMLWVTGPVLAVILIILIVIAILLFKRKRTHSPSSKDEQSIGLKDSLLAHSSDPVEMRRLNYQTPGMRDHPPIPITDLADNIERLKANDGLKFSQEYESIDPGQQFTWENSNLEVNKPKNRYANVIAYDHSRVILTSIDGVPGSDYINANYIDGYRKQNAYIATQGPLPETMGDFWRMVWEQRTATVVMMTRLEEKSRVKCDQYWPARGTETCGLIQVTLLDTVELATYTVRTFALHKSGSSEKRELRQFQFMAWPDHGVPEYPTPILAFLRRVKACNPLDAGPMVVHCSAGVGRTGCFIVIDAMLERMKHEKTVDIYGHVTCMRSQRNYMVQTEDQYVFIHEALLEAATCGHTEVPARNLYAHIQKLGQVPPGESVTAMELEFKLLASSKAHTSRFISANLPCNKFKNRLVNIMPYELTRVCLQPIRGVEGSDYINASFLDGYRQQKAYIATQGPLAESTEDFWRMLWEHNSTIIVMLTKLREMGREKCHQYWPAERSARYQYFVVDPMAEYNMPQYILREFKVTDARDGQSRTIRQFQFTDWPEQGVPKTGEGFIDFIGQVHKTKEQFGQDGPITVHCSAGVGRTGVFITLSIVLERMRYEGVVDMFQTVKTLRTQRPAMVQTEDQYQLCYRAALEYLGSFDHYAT
# Summary of the method: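 Cell-free fluorescence enzyme assay with recombinant protein and substrate; product separated by electrophoretic mobility shift. Read 1 h after dosing, single 25 uM duplicate screen, then concentration-response up to 50 uM; loss of signal vs DMSO.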
# [5] = target: human Protein Tyrosine Phosphatase Non-receptor Type 4 (PTPN4), PTPN4 (gene 5775) (UniProt P29074); assay: NVS_ENZ_hPTPN4: NovaScreen (NVS) Enzymatic Assay for human Protein Tyrosine Phosphatase Non-receptor Type 4 (PTPN4) (AID 2283208)
# Summary of the method: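 Cell-free assay of PTPN4 expressed in Sf9 cells, using a fluorescent substrate with product separated by mobility shift; read 1.33 h after dosing. Single-point screen at 25 uM, then concentration-response up to 50 uM. Loss of signal relative to DMSO.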
# [6] = target: human Protein Tyrosine Phosphatase Non-receptor Type 9 (PTPN9), PTPN9 (gene 5780) (UniProt P43378); assay: NVS_ENZ_hPTPN9: NovaScreen (NVS) Enzymatic Assay for human Protein Tyrosine Phosphatase Non-receptor Type 9 (PTPN9) (AID 2283209)
# Sequence of human Protein Tyrosine Phosphatase Non-receptor Type 9 (PTPN9), PTPN9 (gene 5780) (P43378 whole entry, looked up): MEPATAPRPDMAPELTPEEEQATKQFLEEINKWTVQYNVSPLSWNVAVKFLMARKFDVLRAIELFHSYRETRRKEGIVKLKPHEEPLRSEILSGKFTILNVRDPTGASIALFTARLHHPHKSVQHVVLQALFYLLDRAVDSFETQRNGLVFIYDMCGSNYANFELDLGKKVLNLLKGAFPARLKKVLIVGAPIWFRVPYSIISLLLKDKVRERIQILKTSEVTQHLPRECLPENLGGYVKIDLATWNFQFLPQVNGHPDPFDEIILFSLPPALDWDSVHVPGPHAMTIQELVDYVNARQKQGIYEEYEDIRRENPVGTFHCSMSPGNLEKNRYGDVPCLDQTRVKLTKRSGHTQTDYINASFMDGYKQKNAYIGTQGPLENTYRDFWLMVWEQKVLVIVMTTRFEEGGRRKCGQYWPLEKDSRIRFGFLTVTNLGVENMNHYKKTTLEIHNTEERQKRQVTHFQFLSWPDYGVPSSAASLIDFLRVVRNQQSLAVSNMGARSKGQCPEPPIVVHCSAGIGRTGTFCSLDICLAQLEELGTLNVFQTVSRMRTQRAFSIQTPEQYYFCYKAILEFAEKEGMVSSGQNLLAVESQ
# Summary of the method: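 Sf9-expressed enzyme in a cell-free assay, fluorescence read 1.33 h after dosing with mobility-shift separation of substrate and product. Tested at 25 uM in duplicate, then up to 50 uM; signal loss versus DMSO.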
# [7] = target: Tyrosine-protein phosphatase non-receptor type 11 (Homo sapiens) (UniProt Q06124); assay: NVS_ENZ_hPTPN11: NovaScreen (NVS) Enzymatic Assay for human Protein Tyrosine Phosphatase Non-receptor Type 11 (PTPN11) (AID 2283202)
# Summary of the method: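 Recombinant human PTPN11 activity on a fluorescent substrate, with substrate/product separated by electrophoretic mobility shift; read 0.5 h after dosing, loss of signal vs DMSO. Duplicate 25 uM screen, then concentration-response up to 50 uM.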
# [8] = target: human Protein Tyrosine Phosphatase Non-receptor Type 2 (PTPN2), PTPN2 (gene 5771) (UniProt P17706); assay: NVS_ENZ_hPTPN2: NovaScreen (NVS) Enzymatic Assay for human Protein Tyrosine Phosphatase Non-receptor Type 2 (PTPN2) (AID 2283207)
# Sequence of human Protein Tyrosine Phosphatase Non-receptor Type 2 (PTPN2), PTPN2 (gene 5771) (P17706 whole entry, looked up): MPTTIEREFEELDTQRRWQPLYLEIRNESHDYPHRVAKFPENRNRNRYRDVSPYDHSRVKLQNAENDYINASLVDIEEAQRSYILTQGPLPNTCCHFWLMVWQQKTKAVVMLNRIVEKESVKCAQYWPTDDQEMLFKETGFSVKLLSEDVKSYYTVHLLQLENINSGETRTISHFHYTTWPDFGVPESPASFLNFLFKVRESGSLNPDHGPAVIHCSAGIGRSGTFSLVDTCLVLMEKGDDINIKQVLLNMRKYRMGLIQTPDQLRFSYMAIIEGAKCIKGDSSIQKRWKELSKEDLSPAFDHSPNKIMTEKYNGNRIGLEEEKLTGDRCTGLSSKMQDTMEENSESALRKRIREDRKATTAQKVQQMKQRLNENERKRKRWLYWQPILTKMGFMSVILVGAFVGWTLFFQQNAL
# Summary of the method: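 Cell-free recombinant enzyme with fluorescent substrate, product separated by electrophoretic mobility shift; read 1 h after dosing. Primary screen single concentration (25 uM) in duplicate; actives followed in concentration series; loss of signal versus DMSO.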
# [9] = target: human Protein Tyrosine Phosphatase Non-receptor Type 6 (PTPN6), PTPN6 (gene 5777) (UniProt P29350); assay: NVS_ENZ_hPTPN6: NovaScreen (NVS) Enzymatic Assay for human Protein Tyrosine Phosphatase Non-receptor Type 6 (PTPN6) (AID 2283210)
# Summary of the method: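 Cell-free assay with recombinant PTPN6 expressed in SF9 cells, fluorescent substrate, product separated from substrate by electrophoretic mobility shift; read 1.33 hours after dosing. Primary screen in duplicate at 25 uM, actives retested in concentration series; DMSO baseline.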
# [10] = target: human Protein Tyrosine Phosphatase Receptor Type B (PTPRB), PTPRB (gene 5787) (UniProt P23467); assay: NVS_ENZ_hPTPRB: NovaScreen (NVS) Enzymatic Assay for human Protein Tyrosine Phosphatase Receptor Type B (PTPRB) (AID 2283211)
# Summary of the method: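 Recombinant human PTPRB with a fluorescent substrate, product separated by electrophoretic mobility shift; read 1 h after dosing. Primary screen in duplicate at 25 uM; actives then retested in concentration series; loss of signal versus DMSO.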
# [11] = target: Serine/threonine-protein phosphatase PP1-alpha catalytic subunit (Homo sapiens) (UniProt P62136); assay: NVS_ENZ_hPPP1CA: NovaScreen (NVS) Enzymatic Assay for human Protein Phosphatase 1 Aatalytic subunit Alpha (PPP1CA) (AID 2283200)
# Sequence of Serine/threonine-protein phosphatase PP1-alpha catalytic subunit (Homo sapiens) (P62136 whole entry, looked up): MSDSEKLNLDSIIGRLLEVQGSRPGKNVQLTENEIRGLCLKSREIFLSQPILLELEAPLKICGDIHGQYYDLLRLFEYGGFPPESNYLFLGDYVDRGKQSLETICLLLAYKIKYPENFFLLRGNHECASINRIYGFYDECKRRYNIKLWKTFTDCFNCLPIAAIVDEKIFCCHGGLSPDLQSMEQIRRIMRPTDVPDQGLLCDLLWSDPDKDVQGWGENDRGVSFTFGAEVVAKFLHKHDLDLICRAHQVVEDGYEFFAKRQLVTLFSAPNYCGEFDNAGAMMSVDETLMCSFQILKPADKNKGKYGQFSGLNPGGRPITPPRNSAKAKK
# Summary of the method: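 Recombinant enzyme activity read by fluorescence with electrophoretic mobility shift separating substrate from product, 1.33 h after dosing; loss of signal vs DMSO baseline. Primary screen in duplicate at 25 uM; actives retested in concentration-response up to 50 uM.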
# PPP2CA (gene 5515) = PPP2CA (gene 5515) (UniProt P67775); assay: NVS_ENZ_hPPP2CA: NovaScreen (NVS) Enzymatic Assay for human Protein Phosphatase 2 Aatalytic subunit Alpha (PPP2CA) (AID 2283199)
# Summary of the method: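 Recombinant human PPP2CA with fluorescent substrate; product separated from substrate by electrophoretic mobility shift, read 1.33 h after dosing. Duplicate single-point at 25 uM, then singleton concentration-response up to 50 uM; loss of signal versus DMSO.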
# [12] = target: Tyrosine-protein phosphatase non-receptor type 12 (Homo sapiens) (UniProt Q05209); assay: NVS_ENZ_hPTPN12: NovaScreen (NVS) Enzymatic Assay for human Protein Tyrosine Phosphatase Non-receptor Type 12 (PTPN12) (AID 2283204)
# Summary of the method: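 Single-concentration duplicates (25 uM) preceded singleton concentration-response up to 50 uM for chemicals passing threshold. Cell-free recombinant PTPN12 activity was read 1.33 h after dosing via fluorescence after mobility-shift separation; loss of signal versus DMSO.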
# [13] = target: human Phosphodiesterase 10 (PDE10), PDE10A (gene 10846) (UniProt Q9Y233); assay: NVS_ENZ_hPDE10: NovaScreen (NVS) Enzymatic Assay for human Phosphodiesterase 10 (PDE10) (AID 2283195)
# Summary of the method: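 Fluorescence/mobility-shift readout of PDE10A enzyme activity, taken 1 h post-dosing. Primary screen in duplicate at 25 uM; actives (e.g. ≥30% inhibition) retested as singleton concentration-response, top concentration 50 uM.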
# [14] = target: Tyrosine-protein phosphatase non-receptor type 13 (Homo sapiens) (UniProt Q12923); assay: NVS_ENZ_hPTPN13: NovaScreen (NVS) Enzymatic Assay for human Protein Tyrosine Phosphatase Non-receptor Type 13 (PTPN13) (AID 2283205)
# Summary of the method: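 Cell-free assay of recombinant human PTPN13 with a fluorescent substrate, product separated by electrophoretic mobility shift and read 0.5 h after dosing. Primary screen at 25 uM in duplicate, then concentration-response up to 50 uM. Loss of signal fitted against DMSO.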
smiles,measurement,setting,value
CCC(C)(C)C(=O)OC1=C(c2ccc(Cl)cc2Cl)C(=O)OC12CCCCC2,outcome,[1],inactive
CCS(=O)(=O)c1cccnc1S(=O)(=O)NC(=O)Nc1nc(OC)cc(OC)n1,outcome,[2],inactive
same,outcome,[3],inactive
same,outcome,[4],inactive
same,outcome,[1],inactive
Cc1cc(C)nc(NC(=O)NS(=O)(=O)c2ccccc2C(=O)OC2COC2)n1,AC50,[5],4.96 µM (active)
same,AC50,[6],36.7 µM (active)
same,outcome,[1],inactive
CC[C@H](C)[C@H]1O[C@]2(C=C[C@@H]1C)C[C@@H]1C[C@@H](C/C=C(\C)[C@@H](O[C@H]3C[C@H](OC)[C@@H](O[C@H]4C[C@H](OC)[C@@H](O)[C@H](C)O4)[C@H](C)O3)[C@@H](C)/C=C/C=C3\CO[C@@H]4[C@H](O)C(C)=C[C@@H](C(=O)O1)[C@]34O)O2 (tested in a mixture with another compound),AC50,[2],5.57 µM (active)
same,outcome,[7],inactive
same,AC50,[8],41.1 µM (active)
same,AC50,[1],45.3 µM (active)
CC(C)(C)C(O)/C(=C\c1ccc(Cl)cc1Cl)n1cncn1 (centres undefined),outcome,[8],inactive
CNC(=O)CSP(=S)(OC)OC,outcome,[9],inactive
same,outcome,[10],inactive
same,outcome,[4],inactive
N#CN,outcome,[11],inactive
Oc1cc(Cl)ccc1Oc1ccc(Cl)cc1Cl,outcome,PPP2CA (gene 5515),inactive
same,outcome,[7],inactive
same,outcome,[12],inactive
same,outcome,[10],inactive
CN1CSC(=S)N(C)C1,outcome,[8],inactive
same,outcome,[5],inactive
same,outcome,[6],inactive
same,AC50,[4],10.1 µM (active)
same,AC50,[1],25 µM (active)
CC(C)(C)C(O)C(Oc1ccc(Cl)cc1)n1cncn1 (centres undefined),outcome,[13],inactive
same,outcome,PPP2CA (gene 5515),inactive
same,outcome,[3],inactive
same,outcome,[12],inactive
same,outcome,[14],inactive
same,outcome,[8],inactive
same,outcome,[6],inactive
same,outcome,[9],inactive
O=[N+]([O-])c1c(Cl)c(Cl)c(Cl)c(Cl)c1Cl,outcome,[11],inactive
same,outcome,[4],inactive
[2H]C1([2H])[n+]2ccccc2-c2cccc[n+]2C1([2H])[2H],AC50,[11],4.96 µM (active)
same,outcome,[7],inactive
same,AC50,[3],0.00229 µM (active)
